This is an account of results in PubChem BioAssay (EPA / NIEHS).

Several values for one entry are separate records, joined by “and”; a condition that tells them apart may be missing. Identical values can stand only once. Inconclusive results are not listed. Some compounds were tested as several samples or in several runs, with calls that do not always agree. Activity calls are given as the source filed them. How the source made its calls, unless noted: active means hit-call score of the fitted dose curve at least 0.9, where 1 is the maximum; inactive means score below 0.9.

In assay [1] the target is Ratio of Nucleoli Translocation and Cytoplasm, AR (gene 367) (UniProt P10275). The assay can be described thus: UPITT_HCI_U2OS_AR_TIF2_Nucleoli_Cytoplasm_Ratio_Antagonist: University of Pittsburgh U2OS Androgen Receptor-Transcriptional Intermediary Factor 2 (AR-TIF2) Antagonism High Content Imaging Assay for Ratio of Nucleoli Translocation and Cytoplasm (AID 2283999; active means hit-call score of the fitted dose curve at least 0.9, where 1 is the maximum;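 further: antagonists lower the DHT-driven ratio of nucleolar to cytoplasmic red signal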). The gist of the method:
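Read-out is the ratio of nucleolar to cytoplasmic AR-RFP fluorescence, imaged by high-content microscopy in U2OS cells coexpressing TIF2-GFP. Single-point 20 uM screen, triplicate confirmation, then 0.195–50 uM dose response; activity referenced to DHT baseline.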

The target is the same in assay [2]. The assay can be described thus: UPITT_HCI_U2OS_AR_TIF2_Nucleoli_Cytoplasm_Ratio_Agonist: University of Pittsburgh U2OS Androgen Receptor-Transcriptional Intermediary Factor 2 (AR-TIF2) Agonism High Content Imaging Assay for Ratio of Nucleoli Translocation and Cytoplasm (AID 2284000; active means hit-call score of the fitted dose curve at least 0.9, where 1 is the maximum;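 further: hits raise the red nucleolar to cytoplasm ratio above vehicle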). An excerpt: UPITT_AR_TIF2_PPIB is a cell-based, high-content imaging assay that uses U2OS, a human osteosarcoma cell line, expressing a human androgen receptor fused to red fluorescent protein and the coactivator TIF2 fused to green fluorescent protein. UPITT_HCI_U2OS_AR_TIF2_Nucleoli_Cytoplasm_Ratio_Agonist is one of four assay components measured from the UPITT_AR_TIF2_PPIB assay. It is designed to make measurements of the ratio of red fluorescence localized in the nucleolar region of the cell nucleus to red fluorescence localized in the cytoplasm as detected with high-content fluorescent imaging.Data from the assay component UPITT_HCI_U2OS_AR_TIF2_Nucleoli_Cytoplasm_Ratio_Agonist was analyzed into 1 assay endpoint. This assay endpoint, UPITT_HCI_U2OS_AR_TIF2_Nucleoli_Cytoplasm_Ratio_Agonist, was analyzed in the positive analysis fitting direction relative to DMSO as the baseline of activity. Using a type of binding reporter, measures of receptor for gain-of-signal activity can be used to understand the binding at the pathway-level as it relates to the gene AR.
Daughter plates containing 2 uL of 10 mM compounds in DMSO were prepared and replicated from the 384-well Library of Pharmacologically Active Compounds (LOPAC) master plates using the Bravo outfitted with a 384-well transfer head. Aluminum adhesive plate seals were applied with an Abgene Seal-IT 100 (Rochester, NY) plate sealer, and the plates were stored at -20 C in a Matrical MatriMinistore (Spokane, WA) automated compound storage and retrieval system. For screening, LOPAC daughter plates were withdrawn from -20C storage, thawed to ambient temperature, centrifuged 1-2 min at 50 g, and the plate seals were removed before the transfer of 98 uL of serum-free tissue culture medium (SFM) into wells using the BioTek Microflo liquid handler (BioTek, Winooski, VT) to generate a 200 uM intermediate stock concentration of library compounds (2.0% DMSO). The diluted compounds were mixed by repeated aspiration and dispensation using a 384-well P30 dispensing head on the Evolution P3 (EP3) liquid handling platform (PerkinElmer, Waltham, MA) and then 5 uL of diluted compounds was transferred to the wells of assay plates. In the LOPAC screen, compounds were individually tested at a final concentration of 20 uM (0.2% DMSO). After the diluted compounds had been transferred from the daughter plates to the primary HCS assay plates, aluminum adhesive plate seals were applied and the diluted daughter plates were stored frozen at -20C. To confirm active compounds identified in the primary screen, we withdrew the LOPAC daughter plates containing the 200 uM intermediate concentration of library compounds (2.0% DMSO) from -20C storage, thawed them to ambient temperature, centrifuged them for 1-2 min at 50 g, and removed the plate seals. A work list was generated to direct the Multiprobe Janus liquid handling platform (PerkinElmer) to cherry pick 75 uL from the wells of the diluted daughter plates that were flagged active in the primary screen and to reformat these into a 384-well plate hit confirmation daughter plate. Five microliters of primary HCS active compounds was then transferred into triplicate wells of assay plates using a 384-well P30 dispensing head on the Evolution P3 (EP3) liquid handling platform (PerkinElmer). […] Daughter plates containing 2 uL of the serially diluted compounds in DMSO were prepared and replicated from the 384-well serial dilution master plates using the Bravo outfitted with a 384-well transfer head. Aluminum adhesive plate seals were applied and plates were stored at -20C. For testing in the bioassays, daughter plates were withdrawn from -20C storage, thawed to ambient temperature, centrifuged for 1-2 min at 50 g, and the plate seals were removed before the transfer of 38 uL of SFM into wells using the BioTek Microflo liquid handler (BioTek) to generate an intermediate stock concentration of library compounds ranging from 1.95 to 500 uM (5.0% DMSO). […]

The nature of assay [3]: CCTE_Harrill_HTTr_Viability_MCF7: CCTE's 6-hour Cell Viability Assessment for the High-Throughput Transcriptomics (HTTr) Platform, in MCF-7 cells cultured in DMEM + 10% fetal bovine serum, Harrill Lab (AID 2284010). The gist of the method: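 PI exclusion, high-content imaging; 8-pt dilution series, 6 h exposure; bidirectional fit vs DMSO (neg. ctrl/baseline); gain of signal = loss of membrane integrity.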

Assay [4] is described as follows: CCTE_Harrill_HTTr_Apoptosis_MCF7: CCTE's 6-hour Apoptosis Assessment for the High-Throughput Transcriptomics (HTTr) Platform, in MCF-7 cells cultured in DMEM + 10% fetal bovine serum, Harrill Lab (AID 2284011). The gist of the method:
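Apoptosis in MCF-7 cells grown in DMEM with 10% fetal bovine serum was scored after a six hour exposure by high content imaging of caspase-3/7 activation (CellEvent Caspase 3/7 Green), with DMSO serving as negative control and baseline.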

Assay [5] is described as follows: CCTE_Shafer_MEA_acute_spike_number: CCTE's Neural Acute Assay for Total Number of Spikes, Shafer Lab (AID 2284008).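 On AC50: curve fitted for decrease in spike count so AC50 reflects inhibitors.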 The gist of the method:
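Using an adaptive detector set to 8x rms noise, spikes were counted in 40-min windows before and after compound addition (0.03-40 uM) to rat cortical networks at 37 C; the well-level change from baseline was analysed relative to DMSO.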

The nature of assay [6]: CCTE_Shafer_MEA_acute_firing_rate_mean: CCTE's Neural Acute Assay for Mean Firing Rate, Shafer Lab (AID 2284009).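 Further: analyzed for loss of signal so actives lower firing rate relative to DMSO.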 The method in brief:
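Primary rat cortical neurons on 16-electrode MEA wells were exposed on DIV 13 or 15 to compound (0.03-40 uM). Spike counts per recording time, averaged over electrodes, were compared between 40-min baseline and 40-min post-exposure recordings as percent change.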

The nature of assay [7]: CCTE_Harrill_HTTr_CellCount_MCF7: CCTE's Cell Proliferation Assessment for the High-Throughput Transcriptomics (HTTr) Platform, Harrill Lab (AID 2284012; active means hit-call score of the fitted dose curve at least 0.9, where 1 is the maximum;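 further: count of Hoechst-stained nuclei per well by high-content imaging in MCF-7 cells; cells exposed to compound for six hours; intended direction is loss of nuclei count meaning fewer cells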). The gist of the method: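 Readout: Hoechst nuclear count by high-content imaging. MCF-7, 8-point dilution series, 6 h exposure. Bidirectional fit vs DMSO baseline.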
A short description of assay [8]: CCTE_Shafer_MEA_acute_burst_number: CCTE's Neural Acute Assay for Single-Electrode Bursts, Shafer Lab (AID 2284013). The method in brief: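 Primary rat cortical neurons on 16-electrode MEA wells, DIV 13 or 15, exposed to compound (0.03-40 uM; ≥3 wells); 40-min recordings at 37 C before and after treatment. Burst count expressed as percent change from baseline, DMSO as negative control.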

Assay [9] in a line: CCTE_Simmons_MITO_basal_resp_rate: CCTE's HepG2 Seahorse XF Respirometric Screening Assay at Basal Respiratory State, Simmons Lab (AID 2284001). Conditions: actives raise or lower the signal. The gist of the method:
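Basal-phase OCR in HepG2 cells, read at 6-min intervals across a 72-min run, with test compound injected at 125 nM–100 uM final (7 points). Fitted both directions against DMSO; three biological replicates per concentration.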

The nature of assay [10]: CCTE_Simmons_MITO_inhib_resp_rate: CCTE's HepG2 Seahorse XF Respirometric Screening Assay at Inhibited Respiratory State [full ETC block], Simmons Lab (AID 2284006). To be noted: actives raise or lower the signal. The method in brief: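 OCR read-out in the inhibited phase following rotenone/antimycin A, after compound and FCCP injections, in HepG2 cells. Seven concentrations (125 nM to 100 uM final), three biological replicates, 6-min cycles over 72 min; DMSO baseline.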

Ratio of Nucleoli Translocation and Cytoplasm, AR (gene 367), sequence (P10275 whole entry, looked up): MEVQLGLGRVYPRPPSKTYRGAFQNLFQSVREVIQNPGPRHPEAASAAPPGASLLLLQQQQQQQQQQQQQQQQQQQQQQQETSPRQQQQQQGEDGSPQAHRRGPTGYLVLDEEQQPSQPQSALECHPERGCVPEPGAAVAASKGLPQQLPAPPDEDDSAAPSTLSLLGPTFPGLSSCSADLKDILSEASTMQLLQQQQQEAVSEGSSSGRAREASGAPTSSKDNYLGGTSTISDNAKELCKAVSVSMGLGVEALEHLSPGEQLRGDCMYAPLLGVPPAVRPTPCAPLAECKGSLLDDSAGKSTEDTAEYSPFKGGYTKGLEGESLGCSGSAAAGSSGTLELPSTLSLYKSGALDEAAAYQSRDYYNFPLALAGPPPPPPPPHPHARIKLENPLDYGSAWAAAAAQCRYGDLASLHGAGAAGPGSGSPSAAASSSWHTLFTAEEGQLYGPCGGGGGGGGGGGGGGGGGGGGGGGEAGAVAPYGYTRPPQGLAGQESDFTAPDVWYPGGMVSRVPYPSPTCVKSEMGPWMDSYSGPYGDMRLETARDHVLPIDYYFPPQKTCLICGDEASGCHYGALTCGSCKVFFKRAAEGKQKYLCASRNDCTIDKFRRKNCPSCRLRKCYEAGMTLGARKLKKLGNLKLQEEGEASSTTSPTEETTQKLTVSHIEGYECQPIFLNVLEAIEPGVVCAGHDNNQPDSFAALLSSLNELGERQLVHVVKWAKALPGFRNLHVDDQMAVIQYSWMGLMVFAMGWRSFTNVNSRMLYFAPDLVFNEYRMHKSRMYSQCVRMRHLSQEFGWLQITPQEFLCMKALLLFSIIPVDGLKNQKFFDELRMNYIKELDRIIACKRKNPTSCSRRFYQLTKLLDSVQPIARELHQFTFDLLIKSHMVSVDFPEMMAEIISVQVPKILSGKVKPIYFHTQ

Regarding `c1cc2ccc3cccc4ccc(c1)c2c34`, the outcome in assay [1], in [2], in assay [3] and in [4] was inactive.
As to `CCCN(CCC)N=O`, the molecule was classed as inactive in assay [5], in [6], in assay [3], in assay [4], in [7] and in assay [8].
`O=C(N[C@H]1CN2CCC1CC2)c1cc2ccoc2cn1`: the outcome in assay [2], in [5], in assay [6], in assay [3], in assay [4] and in assay [7] was inactive. For the same molecule, the call in assay [8] was inactive.
For orientation: AC50 means the concentration at which the activity in the assay is half-maximal. For the molecule `CC(c1ccc(O)cc1)(c1ccc(O)cc1)c1ccc(O)cc1`, the AC50 in assay [9] is 14.5 µM (active); in [5], 3.97 µM (active); in assay [6], 3.97 µM (active). Moreover, the outcome in assay [10], in [3], in assay [4] and in assay [8] was inactive.
Take `N#Cc1ccc(N(CC(N)=O)CC(F)(F)F)cc1C(F)(F)F`: the molecule was called inactive in [9], in assay [10], in [3] and in assay [4].
Consider `CCC(=O)O[C@H]1CC[C@H]2[C@@H]3CCC4=CC(=O)CC[C@]4(C)[C@H]3CC[C@]12C`, for which the concentration at half-maximal activity (AC50) in assay [2] is 0.000508 µM (active). The molecule was called inactive in [10] and in assay [4].
In the case of `CC1=C2C[C@H]3[C@@H](CC=C4C[C@@H](O)CC[C@@]43C)[C@@H]2CC[C@]12O[C@@H]1C[C@H](C)CN[C@H]1[C@H]2C`, the outcome in assay [1], in assay [2], in assay [4] and in assay [7] was inactive.
`CCCCCCCCOC(=O)c1ccccc1C(=O)OCCCCCCCC`: the outcome in assay [1], in [4] and in [7] was inactive.
Take `O=C(O)C(F)(F)C(F)(F)C(F)(F)C(F)(F)C(F)(F)C(F)(F)C(F)(F)C(F)(F)F`: the molecule was called inactive in assay [9], in assay [10], in assay [3], in [4] and in assay [7].
Regarding `Oc1ccc(C(c2ccc(O)cc2)(C(F)(F)F)C(F)(F)F)cc1`, the concentration at half-maximal activity (AC50) in assay [9] is 10.8 µM (active); in assay [5], 3.17 µM (active); in assay [6], 3.16 µM (active). Further, the result in assay [10], in [3], in [4] and in assay [8] was inactive.
`NS(=O)(=O)C(F)(F)C(F)(F)C(F)(F)C(F)(F)C(F)(F)C(F)(F)C(F)(F)C(F)(F)F`: the result in assay [1], in assay [10] and in assay [4] was inactive. Further, the values for the half-maximal activity concentration (AC50) in assay [2] and in [9] were 32 µM (active) and 34.9 µM (active), respectively.
As for `CCC(C)(c1ccc(O)cc1)c1ccc(O)cc1`, the concentration at half-maximal activity (AC50) in [9] was 16.9 µM (active). Moreover, the result in assay [10], in [5], in [6], in assay [3], in [4] and in assay [7] was inactive. In assay [8], the molecule was called inactive.
For `C[C@]12CCC(=O)C=C1CC[C@@H]1[C@@H]2CC[C@]2(C)C(=O)CC[C@@H]12`, in assay [9], the AC50 was 38 µM (active). Moreover, in [10], the molecule was called inactive.
As for `CCOC(=O)C(O)(c1ccc(Cl)cc1)c1ccc(Cl)cc1`, the outcome in assay [1], in assay [4] and in assay [7] was inactive. Further, in [2], the AC50 is 70.3 µM (active).
Consider `CO/C=C(/C(=O)OC)c1ccccc1COc1cccc(C(F)(F)F)n1`, for which the concentration at half-maximal activity (AC50) in assay [9] was 2.02 µM (active); in assay [10], 1.1 µM (active); in [5] it was 0.278 µM (active); in assay [6], 0.28 µM (active); in assay [8], 0.239 µM (active). Besides, the outcome in assay [4] was inactive.
On to `O=C(O)C(F)(F)C(F)(F)C(F)(F)C(F)(F)C(F)(F)C(F)(F)C(F)(F)C(F)(F)C(F)(F)F`, for which the molecule was called inactive in [9], in assay [10], in assay [3], in assay [4] and in assay [7].
Regarding `C=CC(=O)NCNC(=O)C=C`, the outcome in [1], in [2] and in [4] was inactive.
As for `CC(C)(c1ccccc1)c1ccc(O)cc1`, the AC50 in assay [9] was 19.9 µM (active). Besides, the result in [10], in [4] and in [7] was inactive.
`CCNc1nc(NC(C)C)nc(SC)n1`: the call in [9], in assay [10], in assay [3] and in assay [4] was inactive.
For `CCC(C)c1cc([N+](=O)[O-])cc([N+](=O)[O-])c1O` (stereo unspecified), the AC50 in assay [9] was 0.329 µM (active). Besides, the outcome in assay [10], in assay [5], in assay [6], in [4] and in [8] was inactive.
Take `Cc1ccccc1CO[C@@H]1C[C@@]2(C(C)C)CC[C@]1(C)O2`: the result in assay [1], in [2] and in assay [4] was inactive.
In the case of `O=C(NC(=O)c1c(F)cccc1F)Nc1cc(Cl)c(OC(F)(F)C(F)F)c(Cl)c1`, the result in [1], in assay [2], in assay [5], in assay [6], in assay [4] and in [7] was inactive. Besides, in assay [8], the call was inactive.
For the molecule `C[C@]12CCC(=O)C=C1CC[C@@H]1[C@@H]2CC[C@@]2(C)[C@H]1CC[C@]2(C)O`, the molecule was classed as inactive in assay [9], in assay [10], in [4] and in [7].
As to `CCSC(=O)N(CC)C1CCCCC1`, the concentration at half-maximal activity (AC50) is 50 µM (active) in [9], 20 µM (active) in [5] and 20 µM (active) in [6]. In addition, the result in [10], in [4], in assay [7] and in assay [8] was inactive.
As for `COc1ccc(O)c(C(C)(C)C)c1`, the half-maximal activity concentration (AC50) in assay [9] is 44 µM (active); in [5] it was 3.04 µM (active) and 633 nM (active); in assay [6], 3.03 µM (active) and 679 nM (active). For the same molecule, the call in assay [10], in [5], in assay [6], in assay [4] and in assay [8] was inactive.
